In ChEMBL document CHEMBL4513216, “Probing the Open Global Health Chemical Diversity Library for Multistage-Active Starting Points for Next-Generation Antimalarials” (ACS Infect Dis, 2020):
About 8,600 (12%) of roughly 69,000 compounds showed an effect of 50% or more. This excerpt belongs to a sample that is enriched for strong results.

test system: Plasmodium berghei; assay: Screen against P. berghei liver stage (PbLuc), transformed with Luciferase, at 10uM; assay type: functional, HepG2; details: tested at 10 uM

| SMILES | INHIBITION |
| --- | --- |
| CN1C[C@H](O)[C@]2(CCN(Cc3ccc(F)c(F)c3)C2)S1(=O)=O | 54% |
| Cn1cc(C2CC(=O)NC23CCN(Cc2cccc(F)c2)CC3)cn1 (configuration not stated) | -1.36% |
| N#Cc1ccc(F)c(CN2CCCCC2Cn2cccn2)c1 (configuration not stated) | -36.1% |
| COC(=O)C1CN(Cc2ccn(-c3ccc(F)cc3)n2)CCO1 (configuration not stated) | -173% |
| NS(=O)(=O)c1ccc(NC(=O)CSc2ccc3c(c2)CCC3)cc1 | 66.8% |
| O=C(O)Cc1cn2cc(C(F)(F)F)ccc2n1 | 7.38% |
| Cc1ccc(-c2cc(C(=O)NCCCc3csc(N)n3)[nH]n2)s1 | 56.5% |
| OCCN(Cc1ccno1)Cc1cc(Br)ccc1F | 25.3% |
| CC(=O)N1CCC(NC(=O)c2cc(Cl)ccc2-n2cnnn2)CC1 | 37.7% |
| c1nc(CN2CCC3(CC2)COCCN3CC2CC2)c[nH]1 | -2.17% |
| Clc1ccccc1C1(c2ccnc(CC3CC3)n2)CCNCC1 | 43.5% |
| CC(C)N1[C@H](CN2CCCC2)C[C@@H]2CN(Cc3ccoc3)CC[C@@H]21 | -75.9% |
| c1cnc(N2CCO[C@H]3[C@H](OCCN4CCCC4)CC[C@@H]32)nc1 | 43.8% |
| CCS(=O)(=O)N1CC[C@@H]2[C@H](CC1)N(Cc1cccc(C)n1)CCS2(=O)=O | 49.7% |
| Cc1noc(C)c1CN(Cc1ccccc1)C(C)CN1CCOCC1 (configuration not stated) | 37.4% |
| Cc1nccn1C1CCCN(C(=O)c2ccc(N(C)C)nn2)C1 (configuration not stated) | -22.9% |
| Cc1ccc(CNC(=O)N2CCOCC2C2CC2)cc1F (configuration not stated) | 49.3% |
| CNC(=O)CN1CCO[C@H]2CN(CC3CCOC3)C[C@H]21 (some centres not stated) | 8.85% |
| CCOC(=O)c1sc(NC(=O)COC)c(C#N)c1C | -30.8% |
| COc1ccc(CN(C)Cc2c(C)noc2C)c(Br)c1OC | 26.8% |
| COc1c(CNCCNC(=O)c2cccs2)c(C)nn1C | -79.3% |
| Cc1cncc(C2CCN(Cc3ccc(S(C)(=O)=O)cc3)CC2)n1 | 25.3% |

| SMILES | INHIBITION |
| --- | --- |
| Cn1ncnc1NS(=O)(=O)c1ccc(F)cc1 | -3.59% |
| Cc1nn(C)cc1-c1cncn1CCN(C)C1CCCC1 | -25.3% |
| CN1CCN(CC2CC2)C(=O)C12CCN(C(=O)CC(F)(F)F)CC2 | -14.2% |
| OCc1cc2ccccc2nc1NCC1(O)CCC1 | 58.2% |
| COc1cccc(C2CC(=O)Nc3c2cnn3C(C)(C)C)c1 (configuration not stated) | -38.6% |
| COc1ccc(Cc2noc(C3=NN(C)C(=O)CC3)n2)cc1OC | 53.8% |
| Cc1nc(C)n(CC2CCCN(c3ncnc4ccccc34)C2)n1 (configuration not stated) | 88.2% |
| CCOC(C)c1noc(CN2CCNCC2)n1 (configuration not stated) | 31.2% |
| CCc1cc(NCCCc2nc(C)no2)nc(-c2ccncc2)n1 | 17.6% |
| O=C1N(Cc2ccc(F)cc2)CCCC12CCN(C1CCSCC1)C2 (configuration not stated) | 33.3% |
| NC(=O)C1CCN(C(=O)c2cc(S(=O)(=O)N3CCCC3)cs2)CC1 | 56.3% |
| CN1CCCC1c1ccnc(-c2ccccc2)n1 (configuration not stated) | -24.4% |
| CN(Cc1csc(-c2cccs2)n1)Cc1ncccc1C(=O)O | 5.91% |
| CCc1nn(C)c(Cl)c1CN1CCN(c2ccc(C(N)=O)cn2)CC1 | 40.7% |
| Cc1nc(C)n(CC2CN(CC(=O)Nc3cccnc3)CCO2)n1 (configuration not stated) | -13.2% |
| COc1cccc2c(=O)n(Cc3cc(C4CC4)[nH]n3)cnc12 | -6.94% |
| Cc1ccnc(NCc2cccc(OCCN3CCOCC3)c2)n1 | -21.1% |
| Cc1cn2c(n1)CCC(NC(=O)c1ccc(CS(C)(=O)=O)o1)C2 (configuration not stated) | 13.1% |
| O=C(CNC(=O)c1ccc(Cl)cc1)Nc1nccs1 | 14.5% |
| CC(C)c1nc2n(n1)CC(Nc1ncnc3c1CCC3)CC2 (configuration not stated) | 48% |
| CCc1nnsc1C(=O)NC1CCN(CCOc2ccc(Br)cc2)CC1 | 80% |
| Cc1noc(C)c1-c1ccnc(C2CCN(S(=O)(=O)N(C)C)CC2)c1 | 35.2% |

| SMILES | INHIBITION |
| --- | --- |
| CNc1nc2c(s1)C(=O)CN(C(=O)NCc1ccccc1)C2 | 42.9% |
| COc1cccn(CC(=O)N2CCCC3(CCOCC3)C2)c1=O | 40.9% |
| Cc1ncsc1CN1CC[C@H](O)[C@@H](n2cnc3c(N)ncnc32)CC1 | 50.1% |
| CCOC(=O)CN(CC(F)(F)F)C(=O)c1nc(C)n2ccccc12 | 22.3% |
| O=C(Cn1cc(-c2ccccc2)ncc1=O)Nc1nccs1 | -13.6% |
| O=C(NCc1cccnc1)[C@@H]1C[C@H]2[C@H](CCN2c2ncc(F)cn2)O1 | 21.8% |
| Cc1ncnc2c1CCN(C(=O)c1ccncc1)CC2 | 19.5% |
| Fc1ccccc1C(CNc1ccncn1)N1CCCC1 (configuration not stated) | 43.4% |
| CN(C)S(=O)(=O)N1C[C@@H]2C[C@H](C(=O)NCc3ccccc3)[C@H](C1)O2 | 21.5% |
| Cc1nn(C)c(Cl)c1C1CCCN1C(=O)c1cnccn1 (configuration not stated) | 25.1% |
| CN1CCN(C2CCN(Cc3noc(-c4ccccc4)n3)CC2)C1=O | 8.11% |
| O=C(NC1CCCc2nc(N3CCOCC3)ncc21)C1CCCCC1 (configuration not stated) | 17.1% |
| c1ccc(-c2noc(CNC3CCCN(c4cccnn4)C3)n2)nc1 (configuration not stated) | 45.4% |
| CC(C)CO[C@H]1CN(S(=O)(=O)c2cn(C)cn2)[C@@H]2CCCO[C@H]12 | 53.9% |
| CCS(=O)(=O)N1CCCC2(COCCN(c3cnccn3)C2)C1 (configuration not stated) | 45.8% |
| CC(=O)NCc1cccc(-n2ccnc2-c2cccc(C(=O)O)c2)c1 | 62.1% |
| COc1ccccc1C(C)(C)NC(=O)NCCC(=O)NC1CCCC1 | 19.7% |
| Cn1ccnc1CN1CCC2(CC1)CC(NC(=O)c1ccccn1)CO2 (configuration not stated) | 28.4% |
| Cc1cc(C)n(CC2CCCCN2CC(=O)Nc2nncs2)n1 (configuration not stated) | 11.1% |
| CC(C)c1cc(C(=O)NCCc2nc(-c3ccncc3)n[nH]2)[nH]n1 | 5.7% |
| CCC(CC)CN1CCC(n2cc(C3CCCC3)nn2)CC1 | 60.4% |
| CN(C)CCO[C@H]1CN(C(=O)c2ccc[nH]2)[C@@H]2COC[C@H]12 | 7.65% |

| SMILES | INHIBITION |
| --- | --- |
| CCN(C(=O)NCc1ccc(C)cc1OC)C(C)c1cccnc1 (configuration not stated) | 29.8% |
| O=C(NC1CCN(C(=O)C2CCCCC2)C1)c1ccncc1Cl (configuration not stated) | 14.1% |
| COc1cccc(CNC(=O)C(C)n2ccnc2C(C)C)c1OC (configuration not stated) | 62.1% |
| CN(CCc1ccccn1)C(=O)Nc1cccnc1-n1cccn1 | -19.2% |
| CCc1nccn1CCCNc1nccc(-c2c(C)nn(C)c2C)n1 | 65.2% |
| COC1COC2(CCN(Cc3ccc(Cl)cc3)CC2)C1 (configuration not stated) | 19.5% |
| Cc1ccoc1C(=O)NC1CCN(C(=O)Nc2ccccn2)CC1 | -31.8% |
| CN1CC2(CCCN(C(=O)Cc3cccc(O)c3)C2)OC1=O (configuration not stated) | 16.3% |
| CN1CCN(Cc2cccnc2)C2(CCN(Cc3ccccn3)C2)C1=O (configuration not stated) | -16% |
| O=C(CSc1nncs1)N1CCN(Cc2ccc(Cl)s2)CC1 | 2.37% |
| CCc1nnc(CNC2CCN(c3ncnc4c(C)csc34)CC2)s1 | 61.3% |
| Cc1cn2c(n1)C(CNCc1cnn3ccccc13)CCC2 (configuration not stated) | 50.1% |
| CCc1noc(C(C)N2CCN(c3ccc(C#N)cn3)CC2)n1 (configuration not stated) | -25.3% |
| CN(Cc1nccn1C)C1CCN(CCc2ccccn2)CC1 | -3.2% |
| Cc1ccc(-c2nnc(C(C)NCCn3cc(C)cn3)o2)cc1 (configuration not stated) | -3.87% |
| CCCN1CCCC1c1nc(Cc2ccc(F)cc2)no1 (configuration not stated) | 23.5% |
| CCN1CCOCC12CCN(C(=O)Cc1ccccc1)CC2 | 28.7% |
| CCc1ccccc1OCCN(C)C(=O)CCN1CCCO1 | 42.4% |
| COC(=O)C(CNC(=O)Nc1cn[nH]c1)Cc1cccc(C)c1 (configuration not stated) | 11.9% |
| O=C(C1CCC2(CCN(Cc3cccnc3)CC2)CO1)N1CCCC1 (configuration not stated) | 62% |
| O=C(c1cccnc1)N1CCC2(CC1)CC(Oc1ccccc1)CO2 (configuration not stated) | 34.4% |
| COCCNC(=O)Nc1ccc(-c2nc(C(C)C)no2)cc1 | -36.4% |

| SMILES | INHIBITION |
| --- | --- |
| COCCn1ccc(NC(=O)Nc2ccc(C(N)=O)c(F)c2)n1 | 11.1% |
| Cc1noc(C)c1CN(C)C(=O)Nc1cnn(CC2CCCO2)c1 (configuration not stated) | 18.4% |
| O=C1CC(c2ccncc2)C2(CCN(CC3CC3)CC2)N1 (configuration not stated) | -4.32% |
| Cc1ccsc1C(=O)NCc1ccnc(C2CCCOC2)n1 (configuration not stated) | 5.1% |
| CCOC1COC2(CCN(Cc3cccc(F)c3)CC2)C1 (configuration not stated) | 31.6% |
| CCS(=O)(=O)N1C[C@H]2CN(Cc3cccnc3)C(=O)[C@H]2C1 | -28.2% |
| CN(C)C(=O)C1CN(c2ncccn2)CCN1C (configuration not stated) | 25.8% |
| Cc1cc2c(=O)n3c(nc2s1)CCN(C(=O)c1sc(C)nc1C)CC3 | 80.9% |
| NCC1CCC(C(NC(=O)c2ccccc2)c2ccccn2)CC1 (configuration not stated) | 48.8% |
| COc1cccc(C(O)CN2CCN(C(=O)c3ccsc3)CC2)c1 (configuration not stated) | 53.6% |
| Cc1nn(C)c2ncc(CN3CCN(Cc4ccco4)CC3)cc12 | 21.2% |
| CC(C)=CCN1C[C@@H]2CC[C@H]1CN(C(=O)c1ccc(S(N)(=O)=O)cc1)C2 | 39.4% |
| CC(NC(=O)CSCC(N)=O)c1ccc(Oc2ccccc2)cc1 (configuration not stated) | 1.86% |
| CN1CC2(CCN(C(=O)c3cn4cccnc4n3)CC2)CC1=O | -28.9% |
| O=C(NCc1ccco1)N(CCCO)C1CCCc2ccccc21 (configuration not stated) | 11.9% |
| COC(=O)CC(NC(=O)c1ccccc1OC)c1cccs1 (configuration not stated) | 40% |
| Cc1nn(C)c2ncc(CN3CCN(c4ncccn4)CC3)cc12 | 7.3% |
| COc1cccc(NC(=O)CCCc2nc(C(C)C)no2)c1 | 26.5% |
| COCC(=O)NCc1ccc(-c2ccccc2C(=O)O)cn1 | -26.7% |
